We go through 20 compounds from PubChem BioAssay.

Unmarked numbers belong to inactive results. The source made the active and inactive calls.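 Rule for the calls, unless noted: active = thallium flux through the channel raised or lowered by more than 3 SD from vehicle-only wells, actives on both sides; inactive = the rest.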

Assay [1] in a line: antimalarial activity against Dd2 strain (AID 2302;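 active = growth inhibition above 50% at the single 2 µM test dose, taken to imply half-maximal potency below 2 µM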;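 note: 0% = DMSO untreated growth and 100% = chloroquine plus artemisinin killed control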). To be noted: P. falciparum Dd2 in RBCs, LDH growth readout, 72 h; at 2 µM; hits give high values.
The nature of assay [2]: HepG2 cytotoxicity, primary screen, cytotoxicity control for P. falciparum antimalarial project, cell-based, ATP luminescence (AID 2303;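 active = inhibition above 50%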;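 note: 0% = DMSO wells and 100% = digitonin-killed cells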). To be noted: HepG2 viability, 24-48 h, at 10 µM, hits give high values.
For assay [3], the target named is L-lactate dehydrogenase (Plasmodium falciparum (isolate CDC / Honduras)) (UniProt Q27743). In words: PfLDH activity inhibition – cell lysate, 3D7 strain, counter-screen for P. falciparum growth inhibition project (AID 2304; call rule not given here;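 note: 0% = vehicle and 100% = reference inhibitor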). To be noted: P. falciparum 3D7 crude extract, LDH APAD/NBT absorbance; at 2 µM; hits give high values. (In general: A counterscreen serves to expose hits that act by an unwanted route or on another target.)

Assay [4] in a line: inhibition of 3D7 malaria parasite growth – strain 3D7 (AID 2306; call rule not given here;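 note: 0% = DMSO wells and 100% = chloroquine plus artemisinin control wells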). To be noted: P. falciparum 3D7 erythrocytic growth, LDH absorbance, 72 h; at 2 µM; hits give high values.
In assay [5] the target is Protein kinase 7 (PK7), Plasmodium falciparum 3D7 (PF3D7_0213400) (UniProt Q7YTF7). In words: inhibition of Plasmodium PK7 catalytic activity – biochemical, TCAMS antimalarial set, Kinase-Glo luminescence (AID 1159587; call rule not given here). To be noted: recombinant PfPK7, Kinase-Glo ATP depletion luminescence.
In assay [6] the test system is F380Y. The assay can be described thus: modulators of BK channel variants, profiling panel, selectivity assay, cell-based, U2OS BacMam, thallium flux, beta subunits (AID 1259406).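 Note: initial slope of Thallos dye fluorescence rise after thallium is added; log ratio against the mean of 0.3% DMSO vehicle wells on the same plate.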 To be noted: at 30 µM.
Assay [7] has as its system F380Y/beta1. The description is as above. The note with it: at 30 µM.
In assay [8] the test system is F380Y/beta2Delta. Described as above. To be noted: at 30 µM.
Assay [9] deals with F380Y/beta4. Described as above. To be noted: at 30 µM.
Assay [10] addresses Calcium-activated potassium channel subunit alpha-1 (Homo sapiens) + Leucine-rich repeat-containing protein 26 (Homo sapiens) (UniProt Q12791+Q2I0M4). The assay is described as above. The note with it: F380Y/Slo1WT/gamma1, at 30 µM.
Assay [11] relates to R275C. Described as above. The note with it: at 30 µM.
Assay [12] relates to R275C/beta1. The assay is described as above. To be noted: at 30 µM.
The subject of assay [13] is R275C/beta2Delta. Described as above. The note with it: at 30 µM.
The subject of assay [14] is R275C/beta4. The description is as above. The note with it: at 30 µM.
In assay [15] the test system is R275C/Slo1WT/beta2. Described as above. The note with it: at 30 µM.

Calcium-activated potassium channel subunit alpha-1 (Homo sapiens) + Leucine-rich repeat-containing protein 26 (Homo sapiens), sequence (Q2I0M4 whole entry, looked up, one chain of several): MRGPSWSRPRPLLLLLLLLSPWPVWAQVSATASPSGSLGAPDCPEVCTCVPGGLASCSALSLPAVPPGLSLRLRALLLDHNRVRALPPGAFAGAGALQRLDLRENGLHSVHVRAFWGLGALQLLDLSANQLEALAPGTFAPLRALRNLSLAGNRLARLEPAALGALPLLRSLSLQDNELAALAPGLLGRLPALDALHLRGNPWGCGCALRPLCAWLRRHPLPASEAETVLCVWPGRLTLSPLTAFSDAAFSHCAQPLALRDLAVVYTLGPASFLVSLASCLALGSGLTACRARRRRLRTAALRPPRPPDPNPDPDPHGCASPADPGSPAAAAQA
Protein kinase 7 (PK7), Plasmodium falciparum 3D7 (PF3D7_0213400), sequence (Q7YTF7 1-343): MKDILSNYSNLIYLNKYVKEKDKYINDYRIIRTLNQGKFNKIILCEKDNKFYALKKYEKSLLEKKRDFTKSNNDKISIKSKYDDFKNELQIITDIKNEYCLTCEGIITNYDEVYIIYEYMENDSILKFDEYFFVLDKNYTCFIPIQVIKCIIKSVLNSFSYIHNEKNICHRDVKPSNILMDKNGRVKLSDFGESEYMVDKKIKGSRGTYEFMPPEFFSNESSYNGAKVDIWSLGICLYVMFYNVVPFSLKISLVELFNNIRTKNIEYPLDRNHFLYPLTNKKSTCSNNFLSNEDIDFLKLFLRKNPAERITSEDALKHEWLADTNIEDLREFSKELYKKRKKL
L-lactate dehydrogenase (Plasmodium falciparum (isolate CDC / Honduras)), sequence (Q27743 whole entry, looked up): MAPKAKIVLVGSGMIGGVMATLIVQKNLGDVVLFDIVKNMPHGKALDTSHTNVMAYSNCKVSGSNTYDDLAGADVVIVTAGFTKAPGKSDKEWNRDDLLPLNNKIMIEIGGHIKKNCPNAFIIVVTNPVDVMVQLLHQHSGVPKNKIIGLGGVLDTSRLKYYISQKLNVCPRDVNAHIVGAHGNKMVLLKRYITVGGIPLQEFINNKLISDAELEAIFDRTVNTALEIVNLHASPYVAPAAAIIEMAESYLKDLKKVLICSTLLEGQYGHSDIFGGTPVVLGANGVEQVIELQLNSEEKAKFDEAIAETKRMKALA

In the case of `CC(c1cccc(Nc2nccc(-c3c(-c4cccc(NC(=O)c5c(F)cccc5F)c4)nn4ncccc34)n2)c1)S(C)(=O)=O` (stereo not given), the growth inhibition in [1] and in assay [4] was 98% (active) throughout. The inhibition was 79% (active) in [2] and 4% in assay [3]. Also, in assay [5], the outcome was inactive.
Turning to `CCN(CC)CCCOc1ccc(Nc2nccc(-c3c(-c4cccc(NC(=O)c5c(F)cccc5F)c4)nn4ccccc34)n2)cc1F`, the growth inhibition in [1] is 99% (active); in assay [4], 100% (active). The results for the inhibition in assay [2] and in assay [3] were 86% (active) and -5%, respectively. Besides, the outcome in assay [5] was inactive.
On to `FC(F)(F)c1cc(-c2noc(-c3ccc4c(c3)CCO4)n2)cc(C(F)(F)F)c1`, for which the log fold change Tl+ flux in assay [6] is 0.118 (active); in assay [7], 0.292 (active); in assay [8], 0.24 (active); in [9], 0.269 (active); in assay [10] it was 0.0774; in assay [11], 0.0291. The log fold change Tl+ flux in assay [12] is 0.191 (active); in assay [13] it was 0.182 (active); in [14] it was 0.0808 (active); in assay [15] it was -0.0138.
Turning to `Cc1cccc(N=Cc2cc(Cl)cc(Cl)c2O)c1C`, the log fold change Tl+ flux was 0.049 in assay [6]; 0.0694 in [7]; 0.0737 in assay [8]; 0.0885 in [9]; 0.078 in assay [10]; 0.0221 in assay [11]. For the same compound, the log fold change Tl+ flux was 0.0155 in assay [12], 0.0671 in assay [13], 0.00158 in assay [14] and -0.00626 in assay [15].
On to `COc1cc(NC(=S)Nc2cccc(C)n2)c(OC)cc1Cl`, for which the log fold change Tl+ flux was 0.00134 in assay [6]; -0.00183 in [7]; 0.043 in assay [8]; 0.0519 in [9]; -0.00641 in assay [10]; 0.00398 in assay [11]. Besides, the log fold change Tl+ flux in assay [12] is -0.033; in assay [13], 0.0321; in assay [14], -0.0698; in [15] it was -0.00284.
`O=C(O)c1cccc(CSc2cccs2)c1`: the log fold change Tl+ flux in assay [6] was 0.0692; in assay [7] it was 0.0279; in assay [8], 0.0398; in assay [9] it was 0.000664; in [10] it was 0.0207; in assay [11] it was 0.0115. Further, the log fold change Tl+ flux in assay [12] is 0.0346; in [13], 0.018; in assay [14] it was 0.0269; in [15] it was 0.0372.
With `Cc1cc(Nc2ncc(C#N)c(Nc3ccccc3C(N)=O)n2)ccc1N1CCN(C)CC1`, the growth inhibition in [1] and in [4] was 94% (active) each time. In addition, the values for the inhibition in assay [2] and in assay [3] were 99% (active) and 0%, respectively. Also, the result in assay [5] was inactive.
Take `CS(=O)(=O)Cc1ccc(Nc2nccc(-c3c(-c4cccc(C(=O)Nc5c(F)cccc5F)c4)nn4ccccc34)n2)cc1`: the results for the growth inhibition in assay [1] and in assay [4] were 92% (active) and 96% (active), respectively. Moreover, the figures for the inhibition in assay [2] and in assay [3] were 85% (active) and -1%, respectively. Moreover, the outcome in assay [5] was inactive.
Take `Cn1c(C(F)(F)F)nnc1S(=O)(=O)Cc1ccc(-c2csnn2)cc1`: the log fold change Tl+ flux is 0.0645 in assay [6]; 0.0098 in [7]; 0.0485 in [8]; 0.114 (active) in assay [9]; 0.00754 in assay [10]; 0.0229 in assay [11]. The log fold change Tl+ flux is -0.0587 in [12], 0.0374 in assay [13], -0.0154 in assay [14] and -0.0301 in assay [15].
In the case of `O=C(Nc1cccc(-c2nn3ccccc3c2-c2ccnc(Nc3ccc(NCCCN4CCOCC4)c(F)c3)n2)c1)c1c(F)cccc1F`, the values for the growth inhibition in [1] and in assay [4] were 97% (active) and 100% (active), respectively. For the same compound, the inhibition is 86% (active) in assay [2] and 0% in assay [3]. The result in [5] was inactive.
As to `NC(Cc1ccc(OCc2ncc(C(F)(F)F)cc2Cl)cc1)=NOC(=O)c1ccccc1`, the log fold change Tl+ flux was 0.0193 in [6]; -0.00621 in [7]; 0.00968 in assay [8]; -0.0023 in assay [9]; -0.00749 in assay [10]; 0.0533 in assay [11]. Moreover, the log fold change Tl+ flux in assay [12] is 0.0113; in assay [13] it was 0.000291; in assay [14], 0.00465; in [15] it was 0.0382.
Turning to `CC(=O)Nc1ccc(OCC(=O)N2CCN(c3ncc(C(F)(F)F)cc3Cl)CC2)cc1`, the log fold change Tl+ flux in assay [6] was 0.046; in [7] it was 0.0214; in [8] it was 0.00987; in assay [9], 0.125 (active); in [10], 0.039; in [11], 0.0368. Moreover, the log fold change Tl+ flux was 0.00256 in [12], 0.0353 in assay [13], 0.0246 in assay [14] and 0.0473 in assay [15].
Regarding `CC(=O)Nc1ccc(S(=O)(=O)C[N+](=O)[O-])cc1`, the log fold change Tl+ flux in assay [6] was -0.0207; in [7] it was -0.00968; in assay [8] it was 0.0255; in assay [9] it was -0.00689; in [10] it was 0.00333; in [11] it was -0.0177. The log fold change Tl+ flux was -0.00122 in [12], 0.0327 in assay [13], -0.0178 in [14] and -0.0147 in [15].
For `CC(C)(C)c1ccc(Oc2ccc(NC(=O)Nc3cccs3)cn2)cc1`, the log fold change Tl+ flux was -0.105 (active) in assay [6]; 0.131 (active) in [7]; -0.0118 in [8]; 0.0598 in assay [9]; 0.0627 in assay [10]; 0.0691 in [11]. The log fold change Tl+ flux in [12] is 0.0982; in assay [13], 0.0026; in assay [14], 0.026; in assay [15], -0.00521.
As for `NC(=O)c1nnn(-c2ccc([N+](=O)[O-])cc2)c1-c1ccccc1`, the log fold change Tl+ flux in [6] was 0.0114; in assay [7], -0.0124; in assay [8] it was 0.0187; in assay [9] it was 0.0444; in assay [10] it was 0.0451; in [11], -0.0124. Besides, the log fold change Tl+ flux is -0.0135 in [12], 0.0277 in assay [13], 0.0182 in assay [14] and -0.00577 in [15].
Turning to `O=C(Cn1nnc(N2CCCC2)n1)NN=Cc1ccc(Cl)cc1`, the log fold change Tl+ flux was -0.0338 in [6]; -0.0165 in [7]; -0.0415 in assay [8]; 0.0509 in assay [9]; -0.0411 in assay [10]; 0.0738 in assay [11]. For the same compound, the log fold change Tl+ flux in assay [12] was 0.012; in assay [13], -0.0395; in assay [14], 0.0185; in assay [15], -0.00152.
With `CC1=NC2SC=C(c3ccccc3Cl)N2C(=O)C1` (stereo not given), the log fold change Tl+ flux in assay [6] was -0.0123; in assay [7], 0.0244; in [8], -0.0252; in assay [9], 0.00331; in assay [10] it was -0.0675; in assay [11] it was -0.0205. Besides, the log fold change Tl+ flux in assay [12] was 0.0259; in assay [13] it was -0.0444; in [14] it was 0.037; in assay [15] it was 0.0321.
For the compound `NC(=O)CN1C(=O)C(=Cc2ccco2)N=C1c1ccccc1`, the log fold change Tl+ flux was -0.0123 in assay [6]; -0.0266 in assay [7]; -0.0599 in assay [8]; -0.0551 in assay [9]; -0.015 in assay [10]; -0.000262 in assay [11]. Also, the log fold change Tl+ flux in assay [12] is 0.031; in assay [13], -0.0538; in assay [14] it was 0.0139; in assay [15] it was -0.0206.
Turning to `O=S(=O)(NCc1ccc2c(c1)CCO2)c1cccs1`, the log fold change Tl+ flux was -0.0321 in [6]; -0.0222 in [7]; -0.0113 in assay [8]; -0.00792 in assay [9]; -0.0976 in assay [10]; -0.0104 in [11]. Besides, the log fold change Tl+ flux in assay [12] was -0.072; in assay [13], -0.0692; in assay [14] it was -0.0665; in assay [15], -0.0508.
As for `O=S(=O)(Cc1nc(C=Cc2cc(C(F)(F)F)cc(C(F)(F)F)c2)no1)c1ccc(Cl)cc1`, the log fold change Tl+ flux in [6] is -0.0307; in assay [7], 0.0685; in assay [8], 0.000486; in assay [9], -0.0134; in assay [10], 0.00425; in assay [11], 0.0144. Besides, the log fold change Tl+ flux is 0.0543 in [12], 0.0281 in assay [13], -0.0177 in [14] and 0.00318 in assay [15].

As a reminder, the inhibition is the change of the read-out against control, counted positive when it falls.
